Measured values published in PMC9838217, “Structure of SALL4 zinc finger domain reveals link between AT-rich DNA binding and Okihiro syndrome”.
Changes are numbered by the printed parent chain.

How the values were obtained:
Test in all cases: HT-SELEX; high values mean tight binding
Settings in all cases: protein: recombinant; vector His6-GST; dsDNA, one strand shown
SALL4 ZFC4 WT (HT-SELEX) = target: T1, SALL4 ZFC4 WT (HT-SELEX) (Mus musculus, UniProt Q8BX22 870-940)
T1 sequence: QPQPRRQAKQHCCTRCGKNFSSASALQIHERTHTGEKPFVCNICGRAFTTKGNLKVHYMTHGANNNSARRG
Outline: (§1)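 Purified recombinant mouse SALL4 zinc finger cluster 4 (residues 870–940, 1 µg) and library DNA (1.5 µg first cycle, 200 ng later) were incubated for 10 min at room temperature in 100 µl of 10 mM Tris–HCl pH 7.5, 50 mM NaCl, poly(dI-dC) and DTT. After Ni2+ bead capture and up to 6 triplicate cycles of selection, DNA was MiSeq-sequenced and scanned for 6-mers. Binding signal is the fold change in each canonical k-mer's read fraction relative to the initial random library.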

[1] = target: T2, SALL4 ZFC4 R900W (HT-SELEX) (Mus musculus, UniProt Q8BX22 870-940, R900W)
T2 sequence: T1 sequence with R31W
Outline: as §1

[2] = target: T3, SALL4 ZFC4 G921D (HT-SELEX) (Mus musculus, UniProt Q8BX22 870-940, G921D)
T3 sequence: T1 sequence with G52D
Outline: as §1

## GGATCA
SALL4 ZFC4 WT (HT-SELEX)
  binding signal: 0.841 ± 0.0365 fold-change vs cycle 0
[1]
  binding signal: 0.972 ± 0.0131 fold-change vs cycle 0
[2]
  binding signal: 1.03 ± 0.0289 fold-change vs cycle 0

## CTGTCA
SALL4 ZFC4 WT (HT-SELEX)
  binding signal: 0.753 ± 0.03 fold-change vs cycle 0
[1]
  binding signal: 0.862 ± 0.0445 fold-change vs cycle 0
[2]
  binding signal: 0.932 ± 0.0438 fold-change vs cycle 0

## ACAACG
SALL4 ZFC4 WT (HT-SELEX)
  binding signal: 0.592 ± 0.0372 fold-change vs cycle 0
[1]
  binding signal: 0.676 ± 0.029 fold-change vs cycle 0
[2]
  binding signal: 0.769 ± 0.0401 fold-change vs cycle 0

## CTTAAG
SALL4 ZFC4 WT (HT-SELEX)
  binding signal: 1.38 ± 0.0318 fold-change vs cycle 0
[1]
  binding signal: 1.56 ± 0.0368 fold-change vs cycle 0
[2]
  binding signal: 1.46 ± 0.11 fold-change vs cycle 0

## CAGAGC
SALL4 ZFC4 WT (HT-SELEX)
  binding signal: 0.315 ± 0.0109 fold-change vs cycle 0
[1]
  binding signal: 0.382 ± 0.0231 fold-change vs cycle 0
[2]
  binding signal: 0.524 ± 0.0543 fold-change vs cycle 0

## ATGACC
SALL4 ZFC4 WT (HT-SELEX)
  binding signal: 0.806 ± 0.0726 fold-change vs cycle 0
[1]
  binding signal: 0.891 ± 0.0488 fold-change vs cycle 0
[2]
  binding signal: 0.947 ± 0.065 fold-change vs cycle 0

## GATCTA
SALL4 ZFC4 WT (HT-SELEX)
  binding signal: 1.25 ± 0.0377 fold-change vs cycle 0
[1]
  binding signal: 1.36 ± 0.0544 fold-change vs cycle 0
[2]
  binding signal: 1.41 ± 0.0811 fold-change vs cycle 0

## AGCAAT
SALL4 ZFC4 WT (HT-SELEX)
  binding signal: 1.19 ± 0.0605 fold-change vs cycle 0
[1]
  binding signal: 1.21 ± 0.0474 fold-change vs cycle 0
[2]
  binding signal: 1.25 ± 0.111 fold-change vs cycle 0

## ACCGTC
SALL4 ZFC4 WT (HT-SELEX)
  binding signal: 0.344 ± 0.0295 fold-change vs cycle 0
[1]
  binding signal: 0.418 ± 0.0372 fold-change vs cycle 0
[2]
  binding signal: 0.528 ± 0.0646 fold-change vs cycle 0

## ATCGTC
SALL4 ZFC4 WT (HT-SELEX)
  binding signal: 0.685 ± 0.0177 fold-change vs cycle 0
[1]
  binding signal: 0.755 ± 0.0322 fold-change vs cycle 0
[2]
  binding signal: 0.852 ± 0.0307 fold-change vs cycle 0

## ATTCCG
SALL4 ZFC4 WT (HT-SELEX)
  binding signal: 0.646 ± 0.0192 fold-change vs cycle 0
[1]
  binding signal: 0.697 ± 0.0273 fold-change vs cycle 0
[2]
  binding signal: 0.798 ± 0.0236 fold-change vs cycle 0

## ATATGA
SALL4 ZFC4 WT (HT-SELEX)
  binding signal: 3.11 ± 0.303 fold-change vs cycle 0
[1]
  binding signal: 2.07 ± 0.156 fold-change vs cycle 0
[2]
  binding signal: 1.85 ± 0.196 fold-change vs cycle 0

## AACCAT
SALL4 ZFC4 WT (HT-SELEX)
  binding signal: 1.38 ± 0.0512 fold-change vs cycle 0
[1]
  binding signal: 1.42 ± 0.0463 fold-change vs cycle 0
[2]
  binding signal: 1.41 ± 0.0967 fold-change vs cycle 0

## ATTGTC
SALL4 ZFC4 WT (HT-SELEX)
  binding signal: 1.14 ± 0.0493 fold-change vs cycle 0
[1]
  binding signal: 1.21 ± 0.0499 fold-change vs cycle 0
[2]
  binding signal: 1.24 ± 0.0435 fold-change vs cycle 0

## CGATCA
SALL4 ZFC4 WT (HT-SELEX)
  binding signal: 0.683 ± 0.0475 fold-change vs cycle 0
[1]
  binding signal: 0.7718 ± 0.00739 fold-change vs cycle 0
[2]
  binding signal: 0.896 ± 0.0609 fold-change vs cycle 0

## ACGGAG
SALL4 ZFC4 WT (HT-SELEX)
  binding signal: 0.414 ± 0.0316 fold-change vs cycle 0
[1]
  binding signal: 0.522 ± 0.0321 fold-change vs cycle 0
[2]
  binding signal: 0.609 ± 0.0699 fold-change vs cycle 0

## GCTACA
SALL4 ZFC4 WT (HT-SELEX)
  binding signal: 0.6 ± 0.0288 fold-change vs cycle 0
[1]
  binding signal: 0.67 ± 0.0106 fold-change vs cycle 0
[2]
  binding signal: 0.752 ± 0.0182 fold-change vs cycle 0

## GTCTCA
SALL4 ZFC4 WT (HT-SELEX)
  binding signal: 0.736 ± 0.016 fold-change vs cycle 0
[1]
  binding signal: 0.879 ± 0.00912 fold-change vs cycle 0
[2]
  binding signal: 0.938 ± 0.0386 fold-change vs cycle 0

## CCTTTA
SALL4 ZFC4 WT (HT-SELEX)
  binding signal: 1.31 ± 0.0506 fold-change vs cycle 0
[1]
  binding signal: 1.47 ± 0.0755 fold-change vs cycle 0
[2]
  binding signal: 1.33 ± 0.0771 fold-change vs cycle 0

## AAGTGG
SALL4 ZFC4 WT (HT-SELEX)
  binding signal: 0.762 ± 0.0311 fold-change vs cycle 0
[1]
  binding signal: 0.891 ± 0.0548 fold-change vs cycle 0
[2]
  binding signal: 0.909 ± 0.0639 fold-change vs cycle 0

## CGGGTA
SALL4 ZFC4 WT (HT-SELEX)
  binding signal: 0.363 ± 0.0204 fold-change vs cycle 0
[1]
  binding signal: 0.435 ± 0.0153 fold-change vs cycle 0
[2]
  binding signal: 0.521 ± 0.0456 fold-change vs cycle 0

## ACACAG
SALL4 ZFC4 WT (HT-SELEX)
  binding signal: 0.726 ± 0.03 fold-change vs cycle 0
[1]
  binding signal: 0.835 ± 0.00993 fold-change vs cycle 0
[2]
  binding signal: 0.877 ± 0.04 fold-change vs cycle 0

## ACAACA
SALL4 ZFC4 WT (HT-SELEX)
  binding signal: 1.16 ± 0.0181 fold-change vs cycle 0
[1]
  binding signal: 1.28 ± 0.0315 fold-change vs cycle 0
[2]
  binding signal: 1.25 ± 0.0467 fold-change vs cycle 0

## CATCGA
SALL4 ZFC4 WT (HT-SELEX)
  binding signal: 0.706 ± 0.0155 fold-change vs cycle 0
[1]
  binding signal: 0.749 ± 0.0387 fold-change vs cycle 0
[2]
  binding signal: 0.854 ± 0.0254 fold-change vs cycle 0

## GTCCAC
SALL4 ZFC4 WT (HT-SELEX)
  binding signal: 0.374 ± 0.044 fold-change vs cycle 0
[1]
  binding signal: 0.454 ± 0.026 fold-change vs cycle 0
[2]
  binding signal: 0.569 ± 0.0681 fold-change vs cycle 0

## TAACCA
SALL4 ZFC4 WT (HT-SELEX)
  binding signal: 1.42 ± 0.042 fold-change vs cycle 0
[1]
  binding signal: 1.47 ± 0.047 fold-change vs cycle 0
[2]
  binding signal: 1.37 ± 0.0838 fold-change vs cycle 0

## AATGAC
SALL4 ZFC4 WT (HT-SELEX)
  binding signal: 1.18 ± 0.09 fold-change vs cycle 0
[1]
  binding signal: 1.36 ± 0.06 fold-change vs cycle 0
[2]
  binding signal: 1.3 ± 0.105 fold-change vs cycle 0

## ATATAC
SALL4 ZFC4 WT (HT-SELEX)
  binding signal: 2.19 ± 0.164 fold-change vs cycle 0
[1]
  binding signal: 1.98 ± 0.103 fold-change vs cycle 0
[2]
  binding signal: 1.78 ± 0.131 fold-change vs cycle 0

## GGTAAA
SALL4 ZFC4 WT (HT-SELEX)
  binding signal: 1.19 ± 0.0123 fold-change vs cycle 0
[1]
  binding signal: 1.3 ± 0.0352 fold-change vs cycle 0
[2]
  binding signal: 1.23 ± 0.0522 fold-change vs cycle 0

## CGTTAC
SALL4 ZFC4 WT (HT-SELEX)
  binding signal: 0.817 ± 0.0239 fold-change vs cycle 0
[1]
  binding signal: 0.932 ± 0.0341 fold-change vs cycle 0
[2]
  binding signal: 0.941 ± 0.0136 fold-change vs cycle 0
